Drawing on the supplement of paper PMC8699584, this text covers cell viability for 18 compounds.

± gives the standard deviation of the averaged measurements.

The test system of one assay is Molm13. Kind of assay: cell viability relative to DMSO control (bortezomib = 0%); higher = less growth inhibition. The note with it: 10 nM; 72 h. The method, boiled down: (§1)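 Each plate's values were converted to percentages by linear regression, taking DMSO-treated cells as 100% and positive-control-treated cells as 0%. These plates were 384-well plates of 679 approved and investigational compounds at a single 10 nM dose, onto which acute myeloid leukemia cells were dispensed at 1000 cells per well in 50 µL for 72 h, in duplicate. Cell viability came from CellTiter-Glo luminescence on an EnVision reader.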

The subject of another assay is Mv4-11. Described as above. The note with it: 10 nM; 72 h. The method, boiled down:
as §1

Regarding `N#C/C(=C\c1ccc(O)c(O)c1)C(N)=S`, the results for the cell viability with Molm13 and in the assay with Mv4-11 were 91.3 ± 7.4% and 104 ± 2.4%, respectively.
`COc1ccc2c(c[n+](C)c3c4cc5c(cc4ccc23)OCO5)c1OC` [Chelerythrine (chloride)]: the results for the cell viability in the assay on Molm13 and in the assay on Mv4-11 were 106 ± 10% and 108 ± 1.4%, respectively.
`Cc1ccccc1-n1c(Cn2ncc3c(N)ncnc32)nc2cccc(C)c2c1=O`: the cell viability in the assay on Molm13 was found to be 117 ± 1.4%; in the assay on Mv4-11, 117 ± 14%.
The matching figures for `CC(C)(C)c1cc(C=C(C#N)C#N)cc(C(C)(C)C)c1O` [Tyrphostin 9]: 96.2 ± 18% and 99.7 ± 4.1%.
The corresponding values for `O=C([O-])C(Cl)Cl.[Na+]` [Sodium†Dichloroacetate] are 74 ± 24% and 110.7 ± 0.021%.
With `COc1cc([C@@H]2c3cc4c(cc3[C@H](O)[C@H]3COC(=O)[C@@H]23)OCO4)cc(OC)c1OC` [Picropodophyllin (PPP)], the cell viability came out at 98.4 ± 8.1% in the assay on Molm13 and 109 ± 3.8% in the assay on Mv4-11.
Turning to `COC[C@H]1OC(=O)c2coc3c2[C@@]1(C)C1=C(C3=O)[C@@H]2CCC(=O)[C@@]2(C)C[C@H]1OC(C)=O` [Wortmannin], the cell viability in the assay on Molm13 was found to be 114 ± 9%; with Mv4-11, 110.22 ± 0.09%.
The corresponding values for `Cc1ccccc1-n1c(Cn2cnc3c(N)ncnc32)nc2cccc(C)c2c1=O` are 108 ± 13% and 111 ± 5.5%.
For `CN[C@@H]1C[C@H]2O[C@@](C)([C@@H]1OC)n1c3ccccc3c3c4c(c5c6ccccc6n2c5c31)C(=O)NC4` [Staurosporine], the cell viability was found to be 11.9 ± 18% with Molm13 and 5.41 ± 3.4% in the assay with Mv4-11.
The corresponding values for `CC(=O)OC(C)(C)/C=C/C(=O)[C@](C)(O)[C@H]1[C@H](O)C[C@@]2(C)[C@@H]3CC=C4[C@H](C[C@H](O)C(=O)C4(C)C)[C@]3(C)C(=O)C[C@]12C` [Cucurbitacin B] are 61.7 ± 0.99% and 82.9 ± 4.3%.
Regarding `O=c1[nH]c2ccccc2n1C1CCN(Cc2ccc(-c3[nH]c4cc5ncnc5cc4nc3-c3ccccc3)cc2)CC1` [AKT inhibitor VIII], the cell viability in the assay on Molm13 worked out at 103 ± 12%; with Mv4-11 it was 103 ± 5.7%.
The matching figures for `CC(C)=CCC[C@](C)(O)[C@H]1CC[C@]2(C)[C@@H]1[C@H](O)C[C@@H]1[C@@]3(C)CC[C@H](O[C@@H]4O[C@H](CO)[C@@H](O)[C@H](O)[C@H]4O)C(C)(C)[C@@H]3CC[C@]12C` [Ginsenoside Rh2]: 116 ± 2.1% and 111 ± 2.3%.
The matching figures for `CC(=O)N[C@H]1[C@@H](O[C@@H]2O[C@H](CC(O)[C@H]3O[C@@H](n4ccc(=O)[nH]c4=O)[C@H](O)[C@@H]3O)[C@H](O)[C@H](O)[C@H]2NC(=O)/C=C/CC(C)C)O[C@H](CO)[C@@H](N)[C@@H]1O` (stereo partly specified) [Tunicamycin]: 105 ± 14% and 103 ± 3.8%.
The corresponding values for `C/C(O)=C(\C#N)C(=O)Nc1cc(Br)ccc1Br` are 108 ± 6.6% and 114 ± 7.8%.
In the case of `COc1ccc(N(C(=O)Oc2c(C)cccc2C)c2ccnc(Nc3ccc(N4CCN(C)CC4)cc3)n2)c(OC)c1`, the cell viability with Molm13 is 94.5 ± 18%; in the assay on Mv4-11 it was 108 ± 5.2%.
The matching figures for `COC(=O)C1(OC)CC2OC1(C)n1c3ccccc3c3c4c(c5c6ccccc6n2c5c31)C(=O)N(C)C4` (stereo unspecified): 115 ± 6.2% and 109 ± 2%.
The matching figures for `COc1ccc2c(c[n+](C)c3c4cc5c(cc4ccc23)OCO5)c1OC` [Chelerythrine chloride]: 115 ± 13% and 112 ± 6.5%.
For the compound `O=C(O)c1nn(Cc2ccc(Cl)cc2Cl)c2ccccc12` [Lonidamine], the cell viability worked out at 123 ± 1.8% with Molm13 and 120 ± 4.8% in the assay on Mv4-11.
